Screens (PubChem BioAssay)
Hck-Nef inh = human Hck-Nef kinase inhibition; P08631; Recombinant Hck-YEEI plus Nef, Z-Lyte FRET kinase assay; inhibition, % at 20 µM; 0.68% of 220,000 active;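 active means Hck-Nef kinase inhibition above about 50%, limit read from the data; inactive means inhibition below that limit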
Mcl1 Bid PPI = disrupts binding of human Mcl-1 to Bid peptide; inhibition, % at 21.7 µM; 0.97% of 220,000 active; AID 1021; TR-FRET Mcl-1/Bid-Dy647 peptide binding, 1536-well; Q07820;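 active means compounds that cut the binding signal by more than half at the single screening dose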;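 further: His-tagged Mcl-1 with europium anti-His antibody binding Bid BH3 peptide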
Target sequence (Q07820 whole entry, looked up): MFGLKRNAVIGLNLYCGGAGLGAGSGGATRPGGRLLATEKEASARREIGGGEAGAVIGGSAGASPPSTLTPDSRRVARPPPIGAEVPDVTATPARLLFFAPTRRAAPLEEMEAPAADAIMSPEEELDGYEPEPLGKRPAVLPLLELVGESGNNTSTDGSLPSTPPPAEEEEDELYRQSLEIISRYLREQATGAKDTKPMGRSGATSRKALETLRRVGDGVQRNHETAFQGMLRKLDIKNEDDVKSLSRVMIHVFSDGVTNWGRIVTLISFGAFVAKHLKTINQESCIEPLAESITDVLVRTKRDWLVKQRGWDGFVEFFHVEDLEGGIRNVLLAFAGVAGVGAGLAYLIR
Mcl1 Noxa PPI = Mcl-1/Noxa interaction inhibition. Q07820. TR-FRET Mcl-1/Noxa peptide binding, 2 h. inhibition, % at 21.7 µM. 1.5% of 220,000 active;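 active means compounds that cut the protein-peptide binding signal by more than 50% relative to plate controls in a single-dose test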;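 further: His-tagged Mcl-1 with rhodamine Noxa BH3 peptide and terbium anti-His antibody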
14-3-3 Bad PPI = disrupts binding of bovine 14-3-3 zeta to phospho-Bad peptide | P63103 | TR-FRET 14-3-3zeta/Dy647-pBad peptide displacement, 1 h | inhibition, % at 21.7 µM | 0.71% of 220,000 active | AID 781;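 active means inhibition above about 70%, limit read from the data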
Target sequence (P63103 whole entry, looked up): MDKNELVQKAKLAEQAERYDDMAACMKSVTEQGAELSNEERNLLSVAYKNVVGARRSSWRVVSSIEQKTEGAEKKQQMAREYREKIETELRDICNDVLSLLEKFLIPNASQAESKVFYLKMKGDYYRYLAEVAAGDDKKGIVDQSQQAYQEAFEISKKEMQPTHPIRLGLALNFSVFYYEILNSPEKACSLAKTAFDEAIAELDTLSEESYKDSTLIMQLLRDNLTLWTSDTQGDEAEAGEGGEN
Pf gametocyte = P. falciparum stage V gametocyte viability inhibition; 0.065% of 150,000 active; inhibition, % at 10.9 µM; P. falciparum stage V gametocytes, ATP luminescence, 24 h;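 active means inhibition above the mean plus 3 SD of compounds within the control limits, set per campaign, cut at about 38% in these data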
Mcl-1 Bim block = human Bim-Mcl-1 interaction inhibition; AID 1009; Bead-based flow cytometry, Bim peptide-Mcl-1 binding; 0.1% of 190,000 active; inhibition, % at 10 µM; Q07820; in the data active means inhibition above about 40%
Hits are given with their value; [ ] = remark or other dose. Shown are actives, neighbours in structure and some others; about 2.9% of the full set was active somewhere.

What do the screens show for `COc1ccc(NS(=O)(=O)c2cccc(C(=O)N/N=C/c3ccc4c(c3)OCCO4)c2)cc1`?
Hck-Nef inh: inactive; Mcl1 Bid PPI: 65; Mcl1 Noxa PPI: inactive; 14-3-3 Bad PPI: inactive; Pf gametocyte: inactive; Mcl-1 Bim block: inactive

What do the screens show for `COc1ccc(NC(=O)c2cccc([N+](=O)[O-])c2)cc1`?
Hck-Nef inh: inactive; Mcl1 Bid PPI: inactive; Mcl1 Noxa PPI: inactive; 14-3-3 Bad PPI: inactive; Pf gametocyte: inactive; Mcl-1 Bim block: inactive

Results for COc1ccc2nc(C)c3cc(C)oc3c2c1 ?
Hck-Nef inh: inactive; Mcl1 Bid PPI: inactive; 14-3-3 Bad PPI: inactive; Pf gametocyte: inactive; Mcl-1 Bim block: inactive

What do the screens show for `CCn1c(=N)n(CC(=O)c2cccc([N+](=O)[O-])c2)c2ccccc21`?
Hck-Nef inh: inactive; Mcl1 Bid PPI: inactive; Mcl1 Noxa PPI: inactive; 14-3-3 Bad PPI: 74[fluorescence artefact?]; Pf gametocyte: inactive; Mcl-1 Bim block: inactive

Results for COc1ccc(/C(C)=N\NC(=O)C(c2ccncc2)N2CCOCC2)cc1 (centres undefined) ?
Hck-Nef inh: inactive; Mcl1 Bid PPI: inactive; Mcl1 Noxa PPI: inactive; 14-3-3 Bad PPI: inactive; Pf gametocyte: inactive

Results for COc1cc(/C=C(\C#N)c2ccccn2)cc(OC)c1O ?
Hck-Nef inh: inactive; Mcl1 Bid PPI: inactive; Mcl1 Noxa PPI: inactive; 14-3-3 Bad PPI: inactive; Pf gametocyte: inactive

How did O=C(C(c1ccccc1)c1ccccc1)N1CCN(Cc2ccco2)CC1 do in these assays?
Hck-Nef inh: inactive; Mcl1 Bid PPI: inactive; Mcl1 Noxa PPI: inactive; 14-3-3 Bad PPI: 71; Pf gametocyte: inactive; Mcl-1 Bim block: inactive

What do the screens show for `Cc1ccc(NC(=O)CCNC(=O)c2ccco2)cc1F`?
Hck-Nef inh: inactive; Mcl1 Bid PPI: inactive; Mcl1 Noxa PPI: inactive; 14-3-3 Bad PPI: inactive; Pf gametocyte: inactive; Mcl-1 Bim block: inactive

Results for CN(C)C(=O)/C(C#N)=C\c1cc(Br)c(Sc2ccc(Cl)cc2)o1 ?
Hck-Nef inh: inactive; Mcl1 Bid PPI: 100; Mcl1 Noxa PPI: inactive; 14-3-3 Bad PPI: inactive; Mcl-1 Bim block: inactive

How did O=C(c1ccc(CN2CCOCC2)cc1)N1CCN(c2ccccc2)CC1 do in these assays?
Hck-Nef inh: inactive; Mcl1 Bid PPI: inactive; Mcl1 Noxa PPI: inactive; 14-3-3 Bad PPI: inactive; Pf gametocyte: inactive; Mcl-1 Bim block: inactive

Results for CC1=NNC(=O)C1CC(=O)N/N=C(\C)c1ccco1 (centres undefined) ?
Hck-Nef inh: inactive; Mcl1 Bid PPI: inactive; Mcl1 Noxa PPI: 112; 14-3-3 Bad PPI: inactive; Pf gametocyte: inactive; Mcl-1 Bim block: inactive

What do the screens show for `O=C(CNC(=S)N(Cc1ccccc1F)C1CCCCC1)NC1CC1`?
Hck-Nef inh: inactive; Mcl1 Bid PPI: inactive; Mcl1 Noxa PPI: inactive; 14-3-3 Bad PPI: inactive; Pf gametocyte: inactive; Mcl-1 Bim block: inactive

What do the screens show for `O=C1c2cccc3cccc(c23)C(=O)N1c1ccc2ncccc2c1`?
Hck-Nef inh: inactive; Mcl1 Bid PPI: inactive; Mcl1 Noxa PPI: inactive; 14-3-3 Bad PPI: 74; Mcl-1 Bim block: inactive

How did O=C(CN=C1NS(=O)(=O)c2ccccc21)OCC(=O)c1ccccc1 do in these assays?
Hck-Nef inh: inactive; Mcl1 Bid PPI: inactive; Mcl1 Noxa PPI: inactive; 14-3-3 Bad PPI: inactive; Pf gametocyte: inactive

Results for Cc1ccc2nc3c(c(Nc4ccc5c(c4)OCCO5)c2c1)CCC3 ?
Hck-Nef inh: inactive; Mcl1 Bid PPI: inactive; Mcl1 Noxa PPI: 56; 14-3-3 Bad PPI: inactive; Pf gametocyte: inactive; Mcl-1 Bim block: inactive

What do the screens show for `C/C(=N\NS(=O)(=O)c1ccc(C)cc1)c1ccc(C)o1`?
Hck-Nef inh: inactive; Mcl1 Bid PPI: inactive; Mcl1 Noxa PPI: inactive; 14-3-3 Bad PPI: inactive; Mcl-1 Bim block: inactive

Results for Cc1ccc(/C=N/NC(=O)CN2CCN(Cc3ccccc3Cl)CC2)o1 ?
Hck-Nef inh: inactive; Mcl1 Bid PPI: inactive; Mcl1 Noxa PPI: inactive; 14-3-3 Bad PPI: inactive; Pf gametocyte: inactive

What do the screens show for `FC(F)Oc1ccccc1NC(=S)NCCc1ccccc1`?
Pf gametocyte: inactive

Results for Cc1oc(-c2ccccc2)cc1C(=O)Nc1ccc(N(C)C)cc1 ?
Hck-Nef inh: inactive; Mcl1 Bid PPI: inactive; Mcl1 Noxa PPI: 73; 14-3-3 Bad PPI: inactive; Pf gametocyte: inactive; Mcl-1 Bim block: inactive

What do the screens show for `CCOc1ccc(C(=O)NCC(C)CN(C)C)cc1OCC` (centres undefined)?
Hck-Nef inh: inactive; Mcl1 Bid PPI: inactive; Mcl1 Noxa PPI: inactive; 14-3-3 Bad PPI: inactive; Mcl-1 Bim block: inactive

Results for O=c1c(C=NCCCO)c(-c2ccccc2)[nH]n1-c1nc2ccccc2s1 ?
Hck-Nef inh: inactive; Mcl1 Bid PPI: 61.5; Mcl1 Noxa PPI: inactive; 14-3-3 Bad PPI: 71.0; Mcl-1 Bim block: inactive

What do the screens show for `Cc1nn(C)cc1C1C(C#N)=C(N)N(c2ccc(F)c([N+](=O)[O-])c2)C2=C1C(=O)CCC2` (centres undefined)?
Hck-Nef inh: inactive; Mcl1 Bid PPI: inactive; Mcl1 Noxa PPI: inactive; 14-3-3 Bad PPI: inactive; Mcl-1 Bim block: inactive

What do the screens show for `CC(C)(C)[C@@H]1C=C(C(=O)NC2CC2)O[C@H](OCc2ccc(CO)cc2)C1`?
Hck-Nef inh: inactive; Mcl1 Bid PPI: inactive; Mcl1 Noxa PPI: inactive; 14-3-3 Bad PPI: inactive; Pf gametocyte: inactive; Mcl-1 Bim block: inactive

What do the screens show for `N=c1n(CC(=O)c2cccc([N+](=O)[O-])c2)c2ccccc2n1Cc1ccccc1`?
Hck-Nef inh: inactive; Mcl1 Bid PPI: inactive; Mcl1 Noxa PPI: inactive; 14-3-3 Bad PPI: inactive; Pf gametocyte: inactive; Mcl-1 Bim block: inactive

What do the screens show for `O=C(CN1CCN(C(=O)c2cccc(F)c2)CC1)NC1CCCCC1`?
Hck-Nef inh: inactive; Mcl1 Bid PPI: inactive; Mcl1 Noxa PPI: inactive; 14-3-3 Bad PPI: 74.5; Pf gametocyte: inactive; Mcl-1 Bim block: inactive
